Laboratory results: PMC7862700, “An all-to-all approach to the identification of sequence-specific readers for epigenetic DNA modifications on cytosine”

What was measured:
Assay in all cases: DAPPL (digital affinity profiling via proximity ligation, sequencing); 10 mM Tris-HCl pH 7.5, 50 mM NaCl, 1 mM DTT, 4% glycerol, room temperature, 30 min; GST-TFs on glutathione beads, 16-mer random dsDNA library, 0.1% formaldehyde crosslink after washing; high values mean tight binding
Conditions in all cases: protein: recombinant; tags: N-terminal GST; dsDNA, one strand shown
FLI1 = target: T1, FLI1 (Homo sapiens, UniProt Q01543 1-452)
T1 sequence: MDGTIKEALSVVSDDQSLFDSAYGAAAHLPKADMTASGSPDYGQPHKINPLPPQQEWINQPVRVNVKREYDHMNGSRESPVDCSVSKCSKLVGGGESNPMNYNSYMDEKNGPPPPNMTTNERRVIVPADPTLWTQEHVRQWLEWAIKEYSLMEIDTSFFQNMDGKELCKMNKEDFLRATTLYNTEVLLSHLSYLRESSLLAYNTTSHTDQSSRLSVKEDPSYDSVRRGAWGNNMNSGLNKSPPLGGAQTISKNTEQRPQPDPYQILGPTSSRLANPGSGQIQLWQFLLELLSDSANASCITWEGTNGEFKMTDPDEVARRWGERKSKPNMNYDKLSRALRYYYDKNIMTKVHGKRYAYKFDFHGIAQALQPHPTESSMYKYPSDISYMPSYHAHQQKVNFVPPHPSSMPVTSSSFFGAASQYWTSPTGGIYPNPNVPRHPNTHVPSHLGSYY
In short: (§1)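 Pools were built from human transcription factors expressed in yeast as GST fusions, captured on glutathione beads and DNA-barcoded, along with a tag-only sample. Incubation with 200 nmole of a 16-mer random double-stranded DNA library lasted 30 min at room temperature in Tris/NaCl/DTT/glycerol buffer, and was followed by washing, 0.1% formaldehyde crosslinking, proximity ligation, PCR amplification and Illumina NextSeq500 sequencing. Binding signal is the quotient of each hexamer's read frequency for a factor and its frequency for the tag-only sample.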

ELK1 = target: T2, ELK1 (Homo sapiens, UniProt P19419 1-428)
T2 sequence: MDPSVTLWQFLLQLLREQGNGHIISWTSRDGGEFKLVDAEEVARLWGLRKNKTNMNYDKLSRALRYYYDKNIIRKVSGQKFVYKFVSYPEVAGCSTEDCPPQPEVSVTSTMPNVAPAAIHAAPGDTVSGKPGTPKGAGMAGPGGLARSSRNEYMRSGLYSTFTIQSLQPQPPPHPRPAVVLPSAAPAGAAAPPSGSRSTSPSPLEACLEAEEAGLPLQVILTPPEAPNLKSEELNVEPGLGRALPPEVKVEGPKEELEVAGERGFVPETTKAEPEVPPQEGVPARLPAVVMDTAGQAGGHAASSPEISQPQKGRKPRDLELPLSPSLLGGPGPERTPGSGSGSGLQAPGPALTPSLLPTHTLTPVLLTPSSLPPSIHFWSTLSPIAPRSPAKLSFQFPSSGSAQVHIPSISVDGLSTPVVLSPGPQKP
In short: as §1

GABPA = target: T3, GABPA (Homo sapiens, UniProt Q06546 1-454)
T3 sequence: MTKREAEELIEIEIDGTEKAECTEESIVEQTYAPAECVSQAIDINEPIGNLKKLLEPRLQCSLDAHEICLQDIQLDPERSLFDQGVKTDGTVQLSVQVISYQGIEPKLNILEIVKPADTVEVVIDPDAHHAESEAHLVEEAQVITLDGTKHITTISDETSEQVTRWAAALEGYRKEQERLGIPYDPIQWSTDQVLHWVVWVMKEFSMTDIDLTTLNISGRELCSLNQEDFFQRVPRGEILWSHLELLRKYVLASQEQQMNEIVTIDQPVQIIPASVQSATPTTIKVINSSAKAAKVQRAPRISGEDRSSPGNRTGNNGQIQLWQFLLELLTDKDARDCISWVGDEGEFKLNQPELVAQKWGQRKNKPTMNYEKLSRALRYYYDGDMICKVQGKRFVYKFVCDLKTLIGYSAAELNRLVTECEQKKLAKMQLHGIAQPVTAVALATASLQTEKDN
In short: as §1

ERG = target: T4, ERG (Homo sapiens, UniProt P11308 1-479)
T4 sequence: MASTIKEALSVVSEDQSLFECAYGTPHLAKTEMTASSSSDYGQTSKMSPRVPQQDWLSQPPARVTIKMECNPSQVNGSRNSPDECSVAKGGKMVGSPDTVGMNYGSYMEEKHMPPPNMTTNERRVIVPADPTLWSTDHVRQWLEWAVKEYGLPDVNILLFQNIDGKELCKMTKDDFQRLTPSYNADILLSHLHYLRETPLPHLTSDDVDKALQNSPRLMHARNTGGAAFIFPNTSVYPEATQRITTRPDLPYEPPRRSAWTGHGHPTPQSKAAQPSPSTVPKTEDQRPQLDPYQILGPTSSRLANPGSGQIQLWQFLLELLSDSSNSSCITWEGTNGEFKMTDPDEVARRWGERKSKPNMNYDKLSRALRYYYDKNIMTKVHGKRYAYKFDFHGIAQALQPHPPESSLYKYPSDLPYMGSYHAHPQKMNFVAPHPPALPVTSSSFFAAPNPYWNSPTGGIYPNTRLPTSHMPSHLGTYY
In short: as §1

ELF1 = ELF1 (Homo sapiens, UniProt P32519 1-619)
In short: as §1

EHF = target: T5, EHF (Homo sapiens, UniProt Q9NZC4 1-300)
T5 sequence: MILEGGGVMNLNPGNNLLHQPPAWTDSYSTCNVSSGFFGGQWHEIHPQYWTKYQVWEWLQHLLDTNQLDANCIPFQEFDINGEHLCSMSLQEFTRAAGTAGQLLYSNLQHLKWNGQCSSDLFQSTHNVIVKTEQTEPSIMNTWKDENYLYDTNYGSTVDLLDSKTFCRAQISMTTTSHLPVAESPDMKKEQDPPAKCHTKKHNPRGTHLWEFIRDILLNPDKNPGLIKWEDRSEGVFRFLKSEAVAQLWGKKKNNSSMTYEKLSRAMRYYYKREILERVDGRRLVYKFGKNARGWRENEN
In short: as §1

SPI1 = SPI1 (Homo sapiens, UniProt P17947 1-270)
In short: as §1

SPIB = SPIB (Homo sapiens, UniProt Q01892 1-262)
In short: as §1

ELK3 = target: T6, ELK3 (Homo sapiens, UniProt P41970 1-407)
T6 sequence: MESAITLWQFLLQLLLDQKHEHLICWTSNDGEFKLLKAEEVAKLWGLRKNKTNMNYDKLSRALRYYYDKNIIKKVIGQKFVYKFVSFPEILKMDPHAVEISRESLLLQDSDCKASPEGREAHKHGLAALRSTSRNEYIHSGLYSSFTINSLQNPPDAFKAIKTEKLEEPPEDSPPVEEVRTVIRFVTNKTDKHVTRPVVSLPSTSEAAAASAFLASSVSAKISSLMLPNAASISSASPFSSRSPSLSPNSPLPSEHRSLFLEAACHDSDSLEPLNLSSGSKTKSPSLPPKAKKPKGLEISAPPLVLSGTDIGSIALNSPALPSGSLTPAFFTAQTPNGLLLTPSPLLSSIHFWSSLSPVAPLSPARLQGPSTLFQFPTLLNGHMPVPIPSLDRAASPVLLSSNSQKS
In short: as §1

SPIB, sequence (Q01892 whole entry): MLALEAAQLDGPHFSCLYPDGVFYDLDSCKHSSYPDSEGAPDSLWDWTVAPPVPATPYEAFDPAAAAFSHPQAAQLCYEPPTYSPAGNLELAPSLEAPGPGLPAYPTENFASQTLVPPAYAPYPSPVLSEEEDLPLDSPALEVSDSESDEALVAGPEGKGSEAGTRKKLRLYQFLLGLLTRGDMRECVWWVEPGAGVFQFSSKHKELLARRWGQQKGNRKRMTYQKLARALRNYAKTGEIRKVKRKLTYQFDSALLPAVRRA
ELF1, sequence (P32519 whole entry): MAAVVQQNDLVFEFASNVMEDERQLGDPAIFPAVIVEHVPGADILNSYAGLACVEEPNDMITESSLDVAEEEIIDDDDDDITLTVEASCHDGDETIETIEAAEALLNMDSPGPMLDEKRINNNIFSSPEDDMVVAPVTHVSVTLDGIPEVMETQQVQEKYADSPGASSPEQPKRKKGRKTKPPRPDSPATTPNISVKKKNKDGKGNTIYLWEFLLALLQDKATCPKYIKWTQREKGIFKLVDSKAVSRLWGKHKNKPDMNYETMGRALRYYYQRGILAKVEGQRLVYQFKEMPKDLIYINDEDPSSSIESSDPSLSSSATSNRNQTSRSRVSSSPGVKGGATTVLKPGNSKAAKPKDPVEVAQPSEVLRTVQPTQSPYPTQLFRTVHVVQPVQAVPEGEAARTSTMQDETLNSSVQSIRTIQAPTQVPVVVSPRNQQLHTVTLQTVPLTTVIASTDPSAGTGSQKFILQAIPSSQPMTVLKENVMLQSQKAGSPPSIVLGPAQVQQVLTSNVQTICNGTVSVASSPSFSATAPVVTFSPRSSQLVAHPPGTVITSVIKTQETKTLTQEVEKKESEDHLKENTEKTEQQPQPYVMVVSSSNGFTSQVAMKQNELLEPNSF

Sequence | binding signal (FLI1) | binding signal (ELK1) | binding signal (GABPA) | binding signal (ERG) | binding signal (ELF1) | binding signal (EHF) | binding signal (SPI1) | binding signal (SPIB) | binding signal (ELK3)
ACCCTA | 1.19 fold enrichment (6-mer frequency, TF over GST control) | 1.36 fold enrichment (6-mer frequency, TF over GST control) | 1.25 fold enrichment (6-mer frequency, TF over GST control) | 1.18 fold enrichment (6-mer frequency, TF over GST control) | 1.32 fold enrichment (6-mer frequency, TF over GST control) | 1.09 fold enrichment (6-mer frequency, TF over GST control) | 1.19 fold enrichment (6-mer frequency, TF over GST control) | 1.16 fold enrichment (6-mer frequency, TF over GST control) | 1.29 fold enrichment (6-mer frequency, TF over GST control)
TTTAAG | 1.3 fold enrichment (6-mer frequency, TF over GST control) | 1.33 fold enrichment (6-mer frequency, TF over GST control) | 1.38 fold enrichment (6-mer frequency, TF over GST control) | 1.33 fold enrichment (6-mer frequency, TF over GST control) | 1.34 fold enrichment (6-mer frequency, TF over GST control) | 1.27 fold enrichment (6-mer frequency, TF over GST control) | 1.42 fold enrichment (6-mer frequency, TF over GST control) | 1.31 fold enrichment (6-mer frequency, TF over GST control) | 1.46 fold enrichment (6-mer frequency, TF over GST control)
GATTAC | 1.16 fold enrichment (6-mer frequency, TF over GST control) | 1.1 fold enrichment (6-mer frequency, TF over GST control) | 1.13 fold enrichment (6-mer frequency, TF over GST control) | 1.12 fold enrichment (6-mer frequency, TF over GST control) | 1.07 fold enrichment (6-mer frequency, TF over GST control) | 1.12 fold enrichment (6-mer frequency, TF over GST control) | 1.09 fold enrichment (6-mer frequency, TF over GST control) | 1.15 fold enrichment (6-mer frequency, TF over GST control) | 1.18 fold enrichment (6-mer frequency, TF over GST control)
CTCCGG | 1.45 fold enrichment (6-mer frequency, TF over GST control) | 1.58 fold enrichment (6-mer frequency, TF over GST control) | 1.68 fold enrichment (6-mer frequency, TF over GST control) | 1.64 fold enrichment (6-mer frequency, TF over GST control) | 1.52 fold enrichment (6-mer frequency, TF over GST control) | 1.58 fold enrichment (6-mer frequency, TF over GST control) | 1.43 fold enrichment (6-mer frequency, TF over GST control) | 1.54 fold enrichment (6-mer frequency, TF over GST control) | 1.6 fold enrichment (6-mer frequency, TF over GST control)
TACTCT | 1.37 fold enrichment (6-mer frequency, TF over GST control) | 1.5 fold enrichment (6-mer frequency, TF over GST control) | 1.52 fold enrichment (6-mer frequency, TF over GST control) | 1.34 fold enrichment (6-mer frequency, TF over GST control) | 1.42 fold enrichment (6-mer frequency, TF over GST control) | 1.45 fold enrichment (6-mer frequency, TF over GST control) | 1.44 fold enrichment (6-mer frequency, TF over GST control) | 1.33 fold enrichment (6-mer frequency, TF over GST control) | 1.56 fold enrichment (6-mer frequency, TF over GST control)
ATCCCT | 1.35 fold enrichment (6-mer frequency, TF over GST control) | 1.28 fold enrichment (6-mer frequency, TF over GST control) | 1.22 fold enrichment (6-mer frequency, TF over GST control) | 1.24 fold enrichment (6-mer frequency, TF over GST control) | 1.31 fold enrichment (6-mer frequency, TF over GST control) | 1.22 fold enrichment (6-mer frequency, TF over GST control) | 1.16 fold enrichment (6-mer frequency, TF over GST control) | 1.27 fold enrichment (6-mer frequency, TF over GST control) | 1.12 fold enrichment (6-mer frequency, TF over GST control)
TTACTA | 1.34 fold enrichment (6-mer frequency, TF over GST control) | 1.31 fold enrichment (6-mer frequency, TF over GST control) | 1.36 fold enrichment (6-mer frequency, TF over GST control) | 1.33 fold enrichment (6-mer frequency, TF over GST control) | 1.28 fold enrichment (6-mer frequency, TF over GST control) | 1.23 fold enrichment (6-mer frequency, TF over GST control) | 1.27 fold enrichment (6-mer frequency, TF over GST control) | 1.36 fold enrichment (6-mer frequency, TF over GST control) | 1.31 fold enrichment (6-mer frequency, TF over GST control)
TCTTGT | 1.48 fold enrichment (6-mer frequency, TF over GST control) | 1.64 fold enrichment (6-mer frequency, TF over GST control) | 1.53 fold enrichment (6-mer frequency, TF over GST control) | 1.54 fold enrichment (6-mer frequency, TF over GST control) | 1.53 fold enrichment (6-mer frequency, TF over GST control) | 1.57 fold enrichment (6-mer frequency, TF over GST control) | 1.5 fold enrichment (6-mer frequency, TF over GST control) | 1.55 fold enrichment (6-mer frequency, TF over GST control) | 1.58 fold enrichment (6-mer frequency, TF over GST control)
